Our source for the Potency values is PubChem BioAssay AID493169 (National Center for Advancing Translational Sciences (NCATS), 2011).

Records with an inconclusive call do not appear. Entries that show only a call come without a potency. Active and inactive are the calls of the source. The call rests on the fitted dose curve; in most records, active means well fitted inhibition curve with a large enough effect; inconclusive means small, poorly fitted or top-dose-only effect; inactive means flat fitted curve, though single readings scatter.
Potency means the concentration at half of the fitted maximal effect.

The assay can be described thus: CHOP2 Reporter Counterscreen Assay for Inhibitors of Ubiquitin-specific Protease USP2a.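 Further: activated enterokinase alone at 50 pM in a cell-free format rather than USP2a or CHOP2; nearly all actives have a fitted effect of over 55% in size.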 The following applies: purified enterokinase, fluorogenic substrate, 485/531 nm; series mostly up to 38.3 µM. The method, boiled down:
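Cell-free counterscreen with pre-activated enterokinase alone (50 pM final) in 20mM Tris-HCl pH 8.0, 2mM CaCl2, 2mM beta-mercaptoethanol, 0.05% CHAPS; compound preincubation 30 min RT, reporter substrate 25nM final, fluorescence read after 10 min (Ex 485/Em 531).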
For `O=C(Nc1cnn(Cc2ccccc2)c1)c1nc2ncccn2n1`, the Potency entry is “inactive”.
For `CCCC(=O)Nc1ccc(N2CCN(C(=O)c3cc4ccccc4o3)CC2)cc1`, the Potency result was “inactive”.
For the compound `COc1ccc(OCC(=O)Nc2ccccc2OC)cc1`, the Potency result is “inactive”.
`C[C@H](CO)N1C[C@H](C)[C@@H](CN(C)S(=O)(=O)c2ccc(Cl)cc2)Oc2ccc(NS(=O)(=O)c3ccccc3)cc2CC1=O`: the Potency result was “inactive”.
Consider `COC(=O)CC1Oc2ccc(C)cc2NC1=O` (stereo not given), for which the Potency result is “inactive”.
With `NS(=O)(=O)c1ccc(NC(=O)CN2CCCCC2)cc1` the entry was “inactive”; with `Cc1cccc2c1N(CCCOc1ccc(C(C)(C)C)cc1)C(=O)C2=O`, “inactive”.
`O=C(Nc1ccc(N2CCCC2)cc1)c1ccc(Br)cc1`: the Potency is 5.01 µM (active).
With `O=C(COC(=O)c1ccc(NS(=O)(=O)c2cccs2)cc1)Nc1nc2c(F)c(F)c(F)cc2s1` the figure was 10 µM (active); with `Cc1cc(/C=C2\C(=N)N3N=C(c4ccco4)SC3=NC2=O)c(C)n1Cc1ccccc1`, 7.08 µM (active).
For `Clc1ccc2c(N/N=C/c3ccc(Br)cc3)ccnc2c1` the value was 7.94 µM (active); for `Cc1ccc(C(=O)NCc2ccc3c(c2)OCO3)cc1N1CCCC1=O`, “inactive”.
Turning to `COC(=O)N/N=C\c1cc(Br)ccc1OCc1ccccc1`, the Potency result is “inactive”.
For `NC1=NC(=O)/C(=C/c2cccc(-c3ccc(S(N)(=O)=O)cc3)c2)S1` the value was “inactive”; for `CCCc1cc(=O)oc2cc(C)c(CN3CCCC3)c(O)c12`, “inactive”.
As to `COc1ccccc1NC(=O)N1CCN(c2ccccn2)CC1`, the Potency result was “inactive”.
For `Cc1cc(SCC(=O)NC2CCCCC2)nc2ccccc12`, the Potency entry is “inactive”.
`CCCCCCCCCCCCCCCC[N+](C)(C)CCN(Cc1ccc(OC)cc1)c1ncccn1`: the Potency is 10 µM (active).
`CCOC(=O)COc1c(OC)cc(Cl)cc1C1Nc2ccccc2C(=O)N1c1ccccc1` (stereo not given): the Potency result was “inactive”.
Consider `Cc1cc(C(=O)Nc2ccccc2N2CCOCC2)c2ccccc2n1`, for which the Potency entry is “inactive”.
With `O=C(CSc1ncn[nH]1)Nc1ccc(Br)cc1F` the entry was “inactive”; with `CCc1nnc(NC(=O)CSc2nccn2-c2cccc(C)c2)s1`, “inactive”; with `Cc1c(NC(=O)C2CCCN2S(=O)(=O)c2ccc(Cl)cc2)c(=O)n(-c2ccccc2)n1C` (stereo not given), “inactive”.
Regarding `CCOc1ccc(CCn2c(-c3ccco3)nc3ccccc3c2=O)cc1OCC`, the Potency entry was “inactive”.
With `C#CCOCCOCCOCCNc1nc(N2CCN(C(=O)CCCCCCCCCCNC(=O)[C@@H](CCC(=O)O)n3cc(CCCCCN)nn3)CC2)nc(N2CCN(C(=O)CCCCCCCCCCNC(=O)[C@H](CCCCN)n3cc(C[C@@H](C)CC)nn3)CC2)n1`, the Potency was 5.62 µM (active).
As for `O=C(CNC(=O)C1CCCCC1)NC1=NCCS1`, the Potency entry is “inactive”.
With `CCn1c(COc2ccc(C)cc2)nnc1SCC(=O)Nc1ccc2c(c1)OCCO2`, the Potency result was “inactive”.
For `CC1=C(C(=O)OC(C)C)C(C)C(C(=O)OC(C)C)=C(C)N1` the value was “inactive”; for `Cc1cc(NC(=O)COC(=O)CCCOc2ccc(Cl)cc2C)no1`, “inactive”; for `COc1ccc(S(=O)(=O)NCCSCc2ccco2)cc1OC`, 10 µM (active).
For the compound `C#CCOCCOCCOCCNc1nc(N2CCN(C(=O)CCCCCCCCCCNC(=O)[C@H]([C@@H](C)CC)n3cc(CCCCCN)nn3)CC2)nc(N2CCN(C(=O)CCCCCCCCCCNC(=O)[C@H]([C@@H](C)CC)n3cc(CCCCN=C(N)N)nn3)CC2)n1`, the Potency is 2.24 µM (active).
For the compound `CC(=O)c1ccc(Nc2ncnc3c2oc2ccccc23)cc1`, the Potency entry was “inactive”.
With `Cc1ccc(C(=O)CSc2nnc(CNc3nc(-c4ccccc4)cs3)n2C)cc1` the entry was “inactive”; with `O=C(CCNc1cccc(Cl)c1)c1ccco1`, “inactive”; with `CCCCCCCCCCOC(=O)Cn1c(COc2ccc(Cl)cc2)[n+](C)c2ccccc21`, 8.91 µM (active).
Turning to `COc1ccccc1C(=O)n1nc(-c2cccnc2)nc1NCc1ccccc1`, the Potency was 1 µM (active).
Regarding `COc1ccc2nc(C)cc(SCC(=O)N/N=C/c3c(OC)ccc4ccccc34)c2c1`, the Potency result is “inactive”.
With `Cc1ccc(NC(=O)CS(=O)CC(=O)Nc2ccc(N3CCOCC3)cc2)cc1Cl` (stereo not given), the Potency result was “inactive”.
On to `CC(C)C(=O)Nc1ccc(C(=O)N2CCCCCC2)cc1`, for which the Potency entry was “inactive”.
Regarding `CC(C)(C)C1CCC(=NNC(=O)CN(c2ccccc2)S(C)(=O)=O)CC1` (stereo not given), the Potency result is “inactive”.
